# Shiga inhibitor – Shiga toxin inhibition. Vero cells, Shiga toxin protein synthesis inhibition reporter. inhibition, % at 38.7 µM. 290,000 compounds, 9.2% hits; in the data active means inhibition mostly above about 28%, no sharp cut-off; inactive means mostly below about 43%; further: 0% is about no effect
# Pf growth 96h – P. falciparum growth inhibition at 96 hour, primary screen for plastid delayed-death inhibitors; 320,000 compounds, 6.9% hits; P. falciparum luciferase reporter growth, 96 h; Potency, µM (series often up to 28.7 µM), for the others: top-dose activity change, negative = inhibition, actives largely listed as inhibitors; AID 504834; further: potency means the concentration at half of the fitted maximal effect; on the % scale 0 is the no-effect control and ±100 the full control effect
#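 Compounds incubated with erythrocytes infected by luciferase-expressing P. falciparum (2% hematocrit, 0.05% parasitemia final) for 96 hours, 37 C in 5% CO2. Growth inhibition scored as decreased luciferase luminescence.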
# Cycloheximide cs – counter-screen hit for Shiga toxin inhibitors, cycloheximide; cell reporter, cycloheximide protein synthesis inhibition counterscreen; max response, %; 300,000 compounds, 12% hits; in the data active means max response mostly above about 13%, no sharp cut-off; inactive means mostly below about 14%; further: read at 38.3 µM for the half of the compounds with a filed dose; 0% is about no effect
# FBPA Giardia inh – Giardia lamblia aldolase inhibition; A8B2U2; purified Giardia FBPA; Potency, µM (doses to about 59.6 µM), without a hit: top-dose activity, negative = inhibition, hits mostly inhibitors; 290,000 compounds, 0.71% hits; further: potency means the concentration at half of the fitted maximal effect; on the % scale 0 is the no-effect control and ±100 the full control effect; nearly all actives have a fitted effect of over 55% in size
# Target sequence (A8B2U2 whole entry, looked up): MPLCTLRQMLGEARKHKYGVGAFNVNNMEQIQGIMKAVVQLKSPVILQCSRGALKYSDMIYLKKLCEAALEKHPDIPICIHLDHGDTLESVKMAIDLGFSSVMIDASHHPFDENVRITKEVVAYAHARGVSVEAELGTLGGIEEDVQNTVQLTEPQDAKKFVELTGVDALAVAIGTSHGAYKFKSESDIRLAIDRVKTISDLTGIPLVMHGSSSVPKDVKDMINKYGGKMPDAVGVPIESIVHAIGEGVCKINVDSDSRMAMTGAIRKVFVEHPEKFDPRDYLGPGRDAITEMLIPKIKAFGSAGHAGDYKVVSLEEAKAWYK
#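 40 nM FBPA preincubated 10 min at RT with compound (up to 57.5 uM final), then substrate plus GAPDH/TPI/NAD/arsenate coupling and diaphorase/resazurin added. Fluorescence read after 20 min at RT, 525/598 nm.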
# NS1 inh – blocks influenza NS1 protein function; Potency, µM (titrated, usually from 46.1 µM), for inactives: top-dose activity, positive = more growth; 270,000 compounds, 0.4% hits; calls by dose curve; further: potency means the concentration at half of the fitted maximal effect; actives are rising curves; nearly all actives have a fitted effect of over 50% in size
#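 In this qHTS, NS1 from influenza A is expressed in budding yeast, where it slows growth. Cells are switched from glucose to 2% galactose medium (pH 6.0, -URA), treated with compound, and growth recovery is read at OD600.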
# Pf growth 48h – inhibits P. falciparum growth in the first generation, 48 h. P. falciparum luciferase growth in erythrocytes, 48 h. Potency, µM (titrated, usually from 28.7 µM), inactives show at the top dose activity change, negative = inhibition, most hits filed as inhibitors. 310,000 compounds, 5.9% hits. AID 504832; further: potency means the concentration at half of the fitted maximal effect; on the % scale 0 is the no-effect control and ±100 the full control effect
#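 Read-out is firefly luciferase luminescence from an integrated reporter in P. falciparum, so falling signal marks reduced parasite growth. Infected erythrocytes were at 2% hematocrit and 0.1% parasitemia (final) in Albumax-supplemented RPMI 1640.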
# * hit, by the source's call; i = inactive; ? = inconclusive; . = no result shown; + = active, no number; [ ] = remark or other dose. In the library only some 21% were active in any assay of this set; here they are far more common. Unless noted, the call rests on the fitted dose curve; in most records, active means well fitted curve in the direction sought with a large enough effect; inconclusive means small, poorly fitted or top-dose-only effect, or another doubt; inactive means no such curve, though single readings can be large; an effect the other way counts as inactive or inconclusive.
SMILES,Shiga inhibitor,Pf growth 96h,Cycloheximide cs,FBPA Giardia inh,NS1 inh,Pf growth 48h
Clc1ccc2ncnc(NCc3ccc4c(c3)OCO4)c2c1,-30,.,-2,-13%,.,.
CCOc1nc(NCc2ccco2)nc(Nc2ccccc2F)n1,+,?,27*,-1%,3%,129%
CSc1nc(Cc2ccccc2)nc2ccccc12,-6,104%,-2,8%,-9%,14%
N[C@H](Cc1ccc(O)c(O)c1)C(=O)O,.,.,.,?,4%,.
CS(=O)(=O)n1nc(-c2ccccc2)nc1N,-10,26%,-1,5%,7%,.
O=C(NC(=O)c1csnn1)Nc1ccccc1Cl,22,35%,34*,.,-11%,48%
COc1cc(/C=N/c2oc(-c3ccccc3)cc2C#N)ccc1O,28,4%,19*,-4%,-11%,-8%
Cc1ccc2nc(N3CCN(Cc4ccc(F)cc4)C3=O)c(C)cc2c1,41,.,20*,-3%,-171%,25%
O=C(Nc1ccc([N+](=O)[O-])cn1)c1ccc(Br)o1,70,44%,18*,1%,2%,45%
COCCNC(=O)CCc1nnc(Cc2ccc(-c3ccccc3)cc2)o1,-3,12µM*,-1,0%,-2%,1%
CCC(=O)N(Cc1cc(=O)[nH]c2ccccc12)c1ccc(OC)cc1,-11,-23%,3,1%,4%,-9%
CCNc1ncc2nc(-c3ccc(F)cc3)c(=O)n(CCOC)c2n1,.,.,.,1%,.,.
CCCN1C(=O)c2ccccc2NC1c1cc(OC)c(OC)c(OC)c1 (centres undefined),-6,3%,-2,2%,1%,?
CN1CCN(c2ncnc3ccc(-c4ccoc4)cc23)CC1,.,.,.,-4%,.,.
O=C(N/N=C1\CCc2ccccc21)c1ccccc1O,80*,-3%,49*,-29%,-2%,11%
O=[N+]([O-])c1cccc(S(=O)(=O)Nc2nc3ccccc3nc2Nc2cccc(S(=O)(=O)N3CCCCC3)c2)c1,24,5.2µM*,1,1%,15%,15µM*
Cc1cccc(C)c1NC(=O)CN(C)C(=O)c1ccc2c(=O)n3c(nc2c1)CCC3,.,?,.,.,.,-22%
Clc1cccc(-c2ccc(CNCc3ccccn3)o2)c1,81*,?,32*,6%,0%,216%
CC(C)NC(=O)c1cc2cc(Br)ccc2oc1=O,86*,7%,30*,-1%,6%,?
CN(C(=O)c1cc2c(s1)-c1ccccc1S(=O)(=O)C2)c1ccccc1,42,?,9,7%,-11%,9.3µM*
CCN(C(=O)C(=O)c1c[nH]c2ccccc12)c1ccccc1,19,?,18*,-10%,10%,28%
CC(CNC(=O)COC(=O)c1ccco1)c1ccccc1 (centres undefined),.,15%,.,.,.,31%
O=C(NN=C1CCCC1)c1sc2ccccc2c1Cl,43*,?,38*,-3%,.,?
O=C1CCCc2nc(N3CCCCC3)sc21,51*,-20%,30*,-4%,-6%,50%
S=C(NCCN(C1CCCCC1)C1CCCC1)Nc1cccc(Cl)c1,-12,-2%,-6,9%,-3%,2.9µM*
SMILES,Shiga inhibitor,Pf growth 96h,Cycloheximide cs,FBPA Giardia inh,NS1 inh,Pf growth 48h
CC1=CC(=O)O[C@@H]1[C@@]1(C)C[C@H]2OC(=O)C[C@H]3[C@@H](C)C(=O)C(O)=C1[C@@]23CO,.,15µM*,.,.,.,13µM*
CCOCCCNC(=O)N[C@H](C(=O)OC)C(C)CC (some centres undefined),4,?,0,5%,2%,?
COc1cccc(C=O)c1OC(=O)N1CCOCC1,14,3%,-7,6%,1%,2%[0.00184 µM]
COc1cc(C(=O)Nc2cc(C)c(OCC(=O)N3CCOCC3)c(C)c2)cc(OC)c1OC,12,13µM*,9,-3%,-1%,?
COC(=O)c1cc(C)cc(=O)o1,10,63%,1,4%,-2%,6%
C[C@@H]1C[C@](C)(C(=O)c2ccc3c(c2)OCO3)C=C1c1ccc2c(c1)OCO2,.,.,.,0%,.,.
CCNc1nc(Oc2ccc(=O)n(-c3ccccc3)n2)nc(N(C)C)n1,-11,2.6µM*,-5,.,8%,-14%
Cc1cc(=O)[nH]c(SCC(=O)c2ccc(F)c(C)c2)n1,26,0.26µM*,14*,-18%,13%,?
Cc1ccc2c(C)c(C(=O)Nc3cccnc3)oc2c1,-5,.,20,1%,-6%,50%
CC(C)(C)c1ccc(O)c(CN(Cc2cc(C(C)(C)C)ccc2O)C2CCCCC2)c1,.,.,.,.,-8%,.
COc1cccc(CNc2ncnc3ccc(-c4c(C)noc4C)cc23)c1,-4,5.9µM*,-6,-8%,.,4.1µM*
CCN(CC)c1ccc(Nc2nc(-c3cccnc3)cs2)cc1,118*,?,36*,-4%,-2%,?
COCn1c(-c2ccc(OC)cc2)nc2ccccc21,+,?,51*,1%,-21%,164%
Cc1ccccc1CC(=O)N1CC(C)OC(C)C1 (centres undefined),-7,50%,-3,9%,10%,6%
Cc1ccc2oc(=O)cc(CN3CCOCC3)c2c1,-5,7.4µM*,-3,7%,3%,-3%
Cc1nc([N+](=O)[O-])cn1Cc1cccc2ccccc12,-14,21%,1,1%,0%,10µM*
COc1ccccc1C(=O)Nc1nc2ccccc2[nH]1,-28,-61%,-11,-9%,-44%,-72%
COc1cccc(-c2ccc(NC(=O)C3CCCN(Cc4cnc(N(C)C)s4)C3)cc2)c1 (centres undefined),5,-28%,30*,.,-5%,?
COc1ccc(CNC(=O)CCn2nc(C)c3c(C)n(-c4ccccc4)nc3c2=O)c(OC)c1,-6,?,-2,-1%,-5%,-12%
Cc1cc(C(=O)N/N=C/c2c(C)nn(-c3ccccc3)c2C)n[nH]1,55*,?,18*,1%,0%,-11%
COc1ccc(Nc2ncnc3c2oc2ccccc23)cc1,124*,-1%,56*,-6%,-13%,91%
Cc1nc2ccc(Cl)cc2c(=O)n1-c1ccc([N+](=O)[O-])cc1,11,-8%,1,11%,6%,-16%
Cc1ccc(/C=N/NC(=O)CSc2nc3ccccc3n2C)s1,23,0%,13,4µM*,-29%,5%
Cc1[nH]c2ccccc2c1C(=O)CSc1ccc(F)cc1,52,?,23*,12%,1%,0%
Cc1ccc(C(=O)OC(C(=O)Nc2ccc(Cl)cc2C(F)(F)F)c2ccccc2)cc1 (centres undefined),11,-20%,-1,0%,-7%,?
CCOC(CN1CCN(CC(C)C(=O)c2ccccc2)CC1)c1ccccc1 (centres undefined),.,?,.,.,.,-7%

# High-throughput results: PubChem, National Center for Advancing Translational Sciences (NCATS)
